For 36 molecules, inhibition results are on record in ChEMBL document CHEMBL3433997, “St. Jude Leishmania screening dataset” (2016).

Holding throughout (assay type): functional
In test [1] the target is Solute carrier family 2, facilitated glucose transporter member 1 (Homo sapiens) (UniProt P11166). Put plainly: ST_JUDE_LEISH: Cytotoxicity at 2uM final concentration against transgenic Leishmania Mexicana promastigotes LmGLUT1 that are glucose transport deficient and complemented with the human glucose transporter GLUT1. Activity is measured by DNA content using SYBR green in vitro.
Chain of Solute carrier family 2, facilitated glucose transporter member 1 (Homo sapiens) (P11166 whole entry): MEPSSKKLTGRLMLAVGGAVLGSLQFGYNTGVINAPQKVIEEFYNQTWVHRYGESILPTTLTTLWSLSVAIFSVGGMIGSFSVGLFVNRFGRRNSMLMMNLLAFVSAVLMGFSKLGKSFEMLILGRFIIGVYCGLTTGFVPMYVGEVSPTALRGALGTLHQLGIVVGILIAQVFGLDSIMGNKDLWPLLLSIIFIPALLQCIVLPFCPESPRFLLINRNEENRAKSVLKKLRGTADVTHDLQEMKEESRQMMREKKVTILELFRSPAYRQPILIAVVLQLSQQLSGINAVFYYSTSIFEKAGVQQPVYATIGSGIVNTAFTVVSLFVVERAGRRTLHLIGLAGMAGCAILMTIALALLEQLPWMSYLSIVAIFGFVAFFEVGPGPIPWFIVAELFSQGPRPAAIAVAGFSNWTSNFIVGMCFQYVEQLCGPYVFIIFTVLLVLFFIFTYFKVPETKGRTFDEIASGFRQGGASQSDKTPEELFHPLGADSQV

Test [2] deals with Hexose transporter 1 (Plasmodium falciparum) (UniProt O97467). Put plainly: ST_JUDE_LEISH: Cytotoxicity at 2uM final concentration against transgenic Leishmania Mexicana promastigotes LmPfHT that are glucose transport deficient and complemented with the Plasmodium falciparum hexose transporter. Activity is measured by DNA content using SYBR green in vitro.
The target of test [3] is Glucose transporter (Leishmania mexicana) (UniProt O61059). Put plainly: ST_JUDE_LEISH: Cytotoxicity at 2uM final concentration against transgenic Leishmania Mexicana promastigotes LmGT2 that are glucose transport deficient and complemented with the L. Mexicana glucose transporter 2. Activity is measured by DNA content using SYBR green in vitro.

Take `COc1ccccc1C1CC(c2ccccc2)=NN1C(=O)c1ccccc1` (stereo not drawn): the inhibition (usually the relative decrease from the control value, in per cent) in test [1] was -3.13%; in test [2], -0.25%; in test [3] it was -0.28%.
As for `CC1CCN(C(=O)C(Cc2c[nH]c3ccccc23)NS(=O)(=O)c2ccc(Cl)cc2)CC1` (stereo not drawn), the results for the inhibition in test [1], in test [2] and in test [3] were 0.31%, 1.31% and -0.09%, respectively.
The matching figures for `CC(C)CNCc1cccc(-c2ccc(CN(CCCN3CCN(C)CC3)C(=O)CCC3CCCC3)cc2)c1`: 38.9%, 56.9% and 9.11%.
The like results for `Cc1sc(CNCCCNc2cc(=O)c3ccccc3[nH]2)c(C(F)(F)F)c1C` were, in that order, -2.84%, -0.65% and -0.52%.
The like results for `CN1CCN(c2ccc(Nc3nccc(-c4cnn5ncccc45)n3)cc2Cl)CC1` were, in that order, 90.6%, 95.1% and 83.8%.
In the case of `COC(=O)c1cccc(OCCNC2CCN(C[C@H](O)c3ccnc4ccc(OC)cc34)CC2)c1`, the inhibition in test [1] was 0.73%; in test [2], -0.34%; in test [3] it was 0.25%.
The matching figures for `CC1(CCCCN2CCC(c3c[nH]c4cnccc34)CC2)C(=O)Nc2cccc(Cl)c21` (stereo not drawn): 0.37%, 0.54% and 1.21%.
The matching figures for `CN1CCN(c2ccnc3ccc(NC(=O)Cc4cccc(Cl)c4Cl)cc23)CC1`: 1.15%, -1.14% and -0.31%.
The like results for `CS(=O)(=O)N(c1ccc(F)cc1)c1cc(C(=O)N[C@@H](Cc2ccccc2)[C@H](O)CNCc2cccc(C(F)(F)F)c2)cc(N2CCCC2=O)c1` were, in that order, 1.67%, -0.54% and -1.53%.
Consider `CCCC1N=C(N)N=C(N)N1c1ccc(CC)cc1` (stereo not drawn), for which the inhibition came to 1.98% in test [1], 0.44% in test [2] and 1.72% in test [3].
The like results for `Nc1ccc(-c2nc3cc(Cc4ccc5[nH]c(-c6ccc(N)cc6)nc5c4)ccc3[nH]2)cc1` were, in that order, 0.06%, -2.2% and -2.11%.
Regarding `CCCCc1cc(NCc2ccncc2)nc(Nc2cccc(OC)c2)n1`, the results for the inhibition in test [1], in test [2] and in test [3] were 21.4%, 10.9% and 3.45%, respectively.
On to `CCN(CC)c1nc(N)c2c(N)nc3c(c2c1C#N)C(=O)CN3Cc1ccccc1`, for which the inhibition in test [1] amounted to 7.21%; in test [2], 6.8%; in test [3] it was 6.97%.
The like results for `CCN(CC)CCNC(=O)c1ccc(N/C=C2\C(=O)Nc3ccc(S(=O)(=O)Cc4c(Cl)cccc4Cl)cc32)cc1` were, in that order, -0.98%, -0.63% and -1.08%.
For `COc1ccc2nccc([C@@H](O)CN3CCC(NCc4cc5oc(=O)[nH]c5cc4Cl)CC3)c2c1`, the inhibition in test [1] is -1.1%; in test [2], -1.56%; in test [3] it was -0.82%.
The like results for `CCn1c(-c2nonc2N)nc2c(-c3cccc(NC(=O)Nc4ccccc4OC)c3)ncc(OCCCN)c21` were, in that order, 2.94%, 3.41% and 3.42%.
The matching figures for `N=C(N)NC(=O)Nc1cc(F)c(Cl)c(Br)c1`: 3.49%, 4.05% and -2.83%.
The matching figures for `O=C(Nc1cc(Cl)cc(Cl)c1)N[C@H]1CCN(CCCCCNC(=O)C2CC2c2ccc(Cl)c(Cl)c2)C1` (stereo partly drawn): 0.25%, -1.16% and 2.06%.
Take `N#Cc1ccc2c(c1)CCN(CCC1CCC(NC(=O)c3ccc(-c4ccccn4)s3)CC1)CC2` (stereo not drawn): the inhibition in test [1] amounted to 13.3%; in test [2], 9.45%; in test [3], 9.9%.
As for `Cc1c(Cl)ccc2sc(N3CCN(C(=O)c4ccc([N+](=O)[O-])o4)CC3)nc12`, the inhibition amounted to 71.9% in test [1], 57.6% in test [2] and 30% in test [3].
The matching figures for `COc1cc2nc(N(C)Cc3cc4c(Cl)cccc4s3)nc(N)c2cc1OC`: -0.54%, -1.7% and -3.11%.
As to `O=C(c1cnn(-c2ccccc2)c1C(F)(F)F)N1CCN(c2ccnc3cc(Cl)ccc23)CC1`, the inhibition is 1.81% in test [1], 1.39% in test [2] and 2.15% in test [3].
Regarding `C=CCn1c(SCC(=O)Nc2cc(C)ccc2OC)nc2sc(C)cc2c1=O`, the values for the inhibition in test [1], in test [2] and in test [3] were 4.32%, 3.15% and 2.13%, respectively.
The matching figures for `Cc1ccc2nc(-c3ccc(C(=O)NCc4ccc(Cl)c(Cl)c4)cc3)[nH]c2c1C`: 2.57%, 0.03% and 0.59%.
With `COc1ccccc1CCN1CCC(CN(C)Cc2ccc(O)c(Cl)c2)CC1`, the figures for the inhibition in test [1], in test [2] and in test [3] were 2.46%, 5.47% and 4.27%, respectively.
The like results for `CCCN1CCN(CC(O)CNC(=O)Nc2ccc(Br)cc2)CC1` (stereo not drawn) were, in that order, 3.68%, 4.03% and 3.09%.
With `CN(CCCCCNC(=O)/C=C/c1ccc(Cl)c(Cl)c1)CCCCc1c[nH]c2ccccc12`, the inhibition in test [1] amounted to 0.57%; in test [2], 0.62%; in test [3], 1.11%.
The like results for `COc1ccc2nccc([C@@H](O)CN3CCC(NCc4cnc5snnc5c4)C(F)C3)c2c1` (stereo partly drawn) were, in that order, 0.43%, 1.51% and 2.93%.
As for `O=C(NC1CC1)c1cnc(N2CCC(c3ccccc3)CC2)c(Cl)c1`, the inhibition worked out at 2.86% in test [1], 6.43% in test [2] and 3.1% in test [3].
The like results for `CCOC(=O)c1c(NC(NC(=O)c2ccc(C(C)(C)C)cc2)C(Cl)(Cl)Cl)sc2c1CCCC2` (stereo not drawn) were, in that order, 10.5%, 8.72% and 9.68%.
The like results for `Cc1ccc(C)c(C2CCN(CCCCNC(=O)c3ccc(NC(=O)c4ccc(Cl)cc4)cc3)CC2)c1` were, in that order, -1.18%, 0.21% and 0.05%.
The matching figures for `COc1ccc2nc(-c3cccc(C)n3)nc(Nc3ccncc3)c2c1`: 11.6%, 1.8% and 2.21%.
In the case of `CC(C)c1ccc(-c2nc3cc(Cl)cnc3[nH]2)cc1`, the values for the inhibition in test [1], in test [2] and in test [3] were 3.03%, 3.85% and 4.06%, respectively.
The like results for `OC1CCCN(Cc2cccc(-c3ccc(-c4nc5cc(C(F)(F)F)ccc5[nH]4)cc3)c2)C1` (stereo not drawn) were, in that order, 2.67%, 2.8% and 3.54%.
The like results for `COc1cccc(CCc2cccc(CNC(C)=O)c2)c1` were, in that order, 5.81%, 4.65% and 5.68%.
The matching figures for `Cc1cc2[nH]c(-c3ccc(C(=O)NCCCN4CCN(c5cccc(Cl)c5)CC4)cc3F)nc2cc1Cl`: -0.3%, 0.43% and -0.02%.
